AID504770 – E. coli YBA685 growth inhibition, screen for V. cholerae RctB inhibitors. E. coli YBA685 rctB-dependent plasmid, OD600 growth, 3 h; hits give low values. z-score (no concentration beside the values). 130,000 compounds, 0.27% hits; in the data active = z-score below about -2, passing the limit was not always enough
MenB inh – blocks the Mycobacterium tuberculosis MenB enzyme. P9WNP5. 100,000 compounds, 0.43% hits. MenB enzyme assay, absorbance read-out. inhibition, % (no concentration beside the values); in the data active = inhibition above about 21%, passing the limit was not always enough
PV pol inh – inhibitors of poliovirus RNA polymerase binding and polymerization; 150,000 compounds, 0.66% hits; P03300; poliovirus polymerase elongation, fluorescence polarization; hits give low values; % elongation, % (compound at 16.7 µg/mL); in the data active = % elongation below about 90%
MbtI inh – inhibitors of Mycobacterium tuberculosis siderophore enzyme MbtI; P9WFX0; purified MbtI enzyme, fluorescence intensity read-out; inhibition, % (no concentration beside the values); 100,000 compounds, 0.89% hits; AID 493033; in the data active = inhibition mostly above about 56%, no sharp cut-off; inactive = mostly below about 77%
Target sequence (P9WFX0 whole entry, looked up): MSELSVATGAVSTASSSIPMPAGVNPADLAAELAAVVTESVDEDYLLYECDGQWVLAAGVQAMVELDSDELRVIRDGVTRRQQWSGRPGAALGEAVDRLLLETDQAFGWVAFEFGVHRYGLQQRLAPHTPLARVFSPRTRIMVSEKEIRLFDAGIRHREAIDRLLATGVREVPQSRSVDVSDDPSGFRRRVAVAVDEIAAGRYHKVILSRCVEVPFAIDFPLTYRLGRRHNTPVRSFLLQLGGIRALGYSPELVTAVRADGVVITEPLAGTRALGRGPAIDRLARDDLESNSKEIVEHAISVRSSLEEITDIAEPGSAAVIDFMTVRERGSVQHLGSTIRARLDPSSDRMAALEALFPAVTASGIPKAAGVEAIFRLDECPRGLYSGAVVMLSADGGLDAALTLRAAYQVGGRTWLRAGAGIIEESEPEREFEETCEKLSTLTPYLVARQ
Numbers without * were called inactive; i = inactive; / = no result given; ! = not confirmed by another sample. This is a sample that favours compounds with a hit; in the whole collection about 1.4% have one here.

SMILES | AID504770 | MenB inh | PV pol inh | MbtI inh
O=c1oc(C23CC4CC(CC(C4)C2)C3)ns1 | -0.45 | -26.8 | 73.0* | /
O=C1CSc2nnc(Cn3nnc4ccccc43)n2N1 | 0.5 | 3.2 | 97.0 | 87.4*
CNC1(C#N)CCC(C)CC1 (stereo unspecified) | -2.3* | -40.9 | 103.0 | -9.1
c1cc(CNc2ccc(N3CCCC3)cc2)ccn1 | 0.5 | -20.2 | 99.0 | 99.7*
CC(C)Cn1cc(NC(=O)NCc2ccccc2)c2ccccc2c1=O | / | / | 12.0* | /
CCn1c(SCC(=O)OCC(=O)N2c3ccccc3Sc3ccccc32)nnc1-c1ccco1 | -0.05 | -27.4 | 98.0 | -6.6
Nc1sc2c(c1C(=O)Nc1ccc(Cl)cc1)CCC2 | -0.05 | -2.9 | 89.0* | /
Cc1cccc(Nc2cc(N3CCCCC3)ncn2)c1 | -0.7 | -14.0 | 101.0 | 2.6
Cc1nc(C)c(C(=O)NCc2ccc3c(c2)OCO3)s1 | -0.3 | 11.5 | 102.0 | -20.9
Nn1c(SCC(=O)NCc2ccc3c(c2)OCO3)nnc1C1CC1 | 0.9 | 14.3 | 104.0 | 81.2*
COc1ccc(C(=O)OCC(=O)N2C(C)CCCC2C)cc1 (stereo unspecified) | -0.7 | -2.3 | 102.0 | -7.5
O=S1OCC(COc2cccc3ccccc23)O1 (stereo unspecified) | -0.85 | -11.9 | 76.0* | /
CC(C)Cc1nc2ccccc2n1Cc1ccccc1 | -0.65 | -23.9 | 104.0 | -9.7
O=C(OCCN1C(=O)c2ccccc2C1=O)c1cc(-c2ccco2)nc2ccccc12 | 1.85 | 3.2 | 107.0 | -42.0
O=C1NC(=S)S/C1=C\c1ccccc1C(F)(F)F | 2.75 | / | / | /
O=C(NC1(O)C(=O)c2ccccc2C1=O)c1cnn(-c2ccccc2)c1C(F)(F)F | -1.35 | -1.9 | 48.0* | -11.4
Cc1ccc(C(=O)Sc2nnc3ccccn23)cc1 | 0.95 | / | 101.0 | 59.5
O=C(COC(=O)CSc1n[nH]c(-c2ccccc2)n1)NC1CCCCC1 | 0.9 | 10.7 | 84.0* | /
O=c1[nH]ccn(-c2ccccc2)c1=O | -0.2 | -51.3 | 103.0 | 0.6
Cn1ncc(Br)c1N1C(=O)C=CC1=O | -3.05* | / | / | /
Cc1ccc(NC(=O)CNS(=O)(=O)c2ccccc2)c(C(=O)c2ccccc2)c1 | 0.3 | -9.5 | 103.0 | -24.4
O=C(NC1(O)C(=O)c2ccccc2C1=O)c1ccccn1 | 0.6 | -10.5 | 54.0* | -7.5
CCCC1NC(=S)N(c2ccccc2)N1 (stereo unspecified) | 0.35 | 7.5 | 101.0 | 97.8*
Cn1sc(=O)c2ccc(S(=O)(=O)NCCc3ccncc3)cc21 | -2.55* | / | / | /
C=CCNC(=O)c1ccc(COc2ccccc2Cl)o1 | -0.7 | 0.8 | 100.0 | -6.7
SMILES | AID504770 | MenB inh | PV pol inh | MbtI inh
CC1Sc2nnc(Cc3ccc(Br)cc3)n2N=C1c1ccc(NS(C)(=O)=O)cc1 (stereo unspecified) | -0.45 | -29.9 | 78.0* | 26.2
O=C1C=CC(=O)N1c1ccc(N2CCOCC2)cc1 | -0.3 | -42.3 | 101.0 | 93.3*
N#C/C(=C\C=C\c1ccco1)C(N)=S | 1.25 | -57.5 | 84.0* | 68.2
CCOC(=O)c1nn(-c2ccc(OC)cc2)c(=O)c2c(N)scc12 | 0.15 | -4.4 | 97.0 | 54.5*
CCn1c2ccccc2c2n[nH]c(=S)nc21 | -0.25 | -69.4 | 103.0 | 25.5
O=C(CSc1ccc(Cl)cc1)c1ccco1 | -0.05 | / | 100.0 | 61.1*
O=C(Cc1n[nH]c(=O)c2ccccc12)NCc1ccccc1 | -0.25 | 28.2 | 101.0 | -5.6
CCN(CC)C(=O)Oc1cc(C(F)(F)F)nc(-c2ccc(Cl)cc2)n1 | 2.25 | / | / | /
CC1=NN(c2ccccc2)C(=O)C1C1C(=O)N(c2ccccc2)N=C1C (stereo unspecified) | -0.5 | -2.7 | 103.0 | 5.2
CN(Cc1c(F)cccc1Cl)C(=O)CN1CCN(c2ncccn2)CC1 | 0.25 | 6.2 | 100.0 | 2.0
CCOc1ccccc1NC(=O)C(NCc1ccco1)c1ccccc1 (stereo unspecified) | 2.5 | -20.3 | 105.0 | -40.4
CC(C)OCCCNc1ncnc2sc3c(c12)CCCC3 | / | / | -2.0* | /
Cc1cc(C)c(C(=O)O)c(=S)[nH]1 | -2.45* | -22.2 | 102.0 | 89.4*
O=C(COC(=O)c1ccco1)NCC1CCCO1 (stereo unspecified) | 0 | 35.4* | 99.0 | -3.4
C=CCn1c(COc2ccccc2)n[nH]c1=S | -0.65 | -40.0 | 104.0 | /
Cc1cc(C(=O)Cn2cnc3ccsc3c2=O)c(C)n1CCC1=CCCCC1 | -0.05 | 1.3 | 103.0 | 9.2
Cc1ccc(S(=O)(=O)NC(=O)NC2CCS(=O)(=O)C2)cc1 (stereo unspecified) | 0.45 | 6.0 | 103.0 | -5.5
CC(C)(C(=O)Nc1ccc2c(c1)OCO2)C(=O)Nc1ccc2c(c1)OCO2 | 0.3 | 40.9* | 103.0 | 4.5
